Assay outcomes: PubChem BioAssay, The Scripps Research Institute Molecular Screening Center
Shown are actives, neighbours in structure and some others; about 5.7% of the full set was active somewhere.
hcDAF-12 act = activates DAF-12 receptor from parasite H. contortus. activation, % at 6.8 µM. hit rate 1.4% among 370,000. AID 652067. HEK293 hcDAF-12 lit1-tk-luc reporter, luminescence; 0% DMSO, 100% Δ7-dafachronic acid;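 active = activation above the mean of all tested compounds plus 3 SD, cut at about 5.5% in these data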;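 note: 100% = response to 3 µM Δ7-dafachronic acid high control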
AHR act = human AHR activation. AHR-responsive luciferase reporter cells, luminescence. activation, % at 5 µM. hit rate 2.5% among 320,000. AID 2796; in the data active = activation above about 47%;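 note: 0% = vehicle wells and 100% = reference agonist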
DAX1 inh-1 = NR0B1 (DAX1) inhibition; HEK293 Gal4-DAX1 luciferase reporter, luminescence; hit rate 0.99% among 340,000; inhibition, % at 6.75 µM; P51843; AID 504766;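 active = inhibition above the mean over all tested compounds plus 3 SD, cut at about 4.2% in these data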;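 note: 0% = DAX1-transfected cells with DMSO and 100% = empty-vector control cells with DMSO; inhibition shows as a rise in luminescence from relieved DAX1 repression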
DAX1 inh-2 = DAX1 (NR0B1) inhibition, primary screen; HEK293T StAR-luciferase reporter, SF-1/DAX-1 repression relief; inhibition, % at 6.8 µM; hit rate 1.1% among 370,000; AID 652010;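 active = inhibition above the mean over all tested compounds plus 3 SD, cut at about 3.6% in these data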;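 note: 0% = DAX-1 cells with DMSO and 100% = cells lacking DAX-1 with DMSO; higher inhibition means more luminescence from relief of DAX-1 repression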
ssDAF-12 act = activates DAF-12 receptor from parasite S. stercoralis | HEK293 ssDAF-12/GRIP1 lit1-tk-luc reporter, luminescence; % of 3 µM dafachronic acid response | activation, % at 6.8 µM | hit rate 1% among 370,000 | AID 652126;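 active = activation above the mean over all tested compounds plus 3 SD, cut at about 0.9% in these data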;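 note: 0% = DMSO-only wells and 100% = 3 µM delta7-dafachronic acid wells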
hgDAF-12 ag = hgDAF-12 agonism, primary luciferase screen; HEK293 GAL4-hgDAF12 UAS-luciferase reporter, agonist luminescence; normalized to butyrate control; activation, % at 6.8 µM; hit rate 1.8% among 370,000;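 active = activation above a cutoff set at the mean of all screened compounds plus 3 SD, cut at about 10% in these data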;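 note: 0% = DMSO wells and 100% = sodium butyrate wells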
LXRb hcDAF ctr = counter-screen for hcDAF-12 agonists: agonists of human LXR-beta | shares compounds with hcDAF-12 act | HEK293 Gal4-LXR tk-luc reporter, luminescence, 24 h; normalized: DMSO 0%, positive control 100% | activation, % at 6.8 µM | 3,400 tested, under 10 active | AID 743027;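 active = mean percent activation of the reporter above a cutoff set as the average over tested compounds plus their standard deviation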
hcDAF12 conf = hcDAF-12 agonism, confirmation assay; shares compounds with hcDAF-12 act; HEK293 hcDAF-12 lit1-tk-luc reporter, luminescence; % of Δ7-dafachronic acid response; activation, % at 6.8 µM; hit rate 61% among 3,400; AID 743032;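 active = mean activation across triplicate tests above the threshold derived from the earlier primary screen, cut at about 5.5% in these data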;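 note: 0% = DMSO only wells and 100% = 3 µM Δ7-dafachronic acid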
hgDAF12 ag = hgDAF-12 agonism, confirmation assay | shares compounds with hgDAF-12 ag | HEK293 GAL4-hgDAF12 luciferase reporter, agonist mode; percent of butyrate response | activation, % at 6.8 µM | hit rate 80% among 3,300;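 active = mean activation over triplicate wells above the hit cutoff derived from the earlier primary screen, cut at about 11% in these data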;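 note: 0% = DMSO low control and 100% = 2 mM sodium butyrate high control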
LXR ag 2 = activates human LXR-beta, counter-screen for DAF-12 agonists. shares compounds with hgDAF-12 ag. HEK293 Gal4-LXR luciferase reporter, 24 h. activation, % at 6.8 µM. 3,300 tested, under 10 active. AID 743051;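 active = mean activation of the triplicate above a set limit carried over from the primary screen, none filed active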
Starred values were filed as active, the others as inactive; . = not tested or not shown.

SMILES	hcDAF-12 act	AHR act	DAX1 inh-1	DAX1 inh-2	ssDAF-12 act	hgDAF-12 ag	LXRb hcDAF ctr	hcDAF12 conf	hgDAF12 ag	LXR ag 2
CCc1nc(SCCO)c2oc3ccccc3c2n1	-2.7	10.8	0.6	-0.6	-1.5	-0.7	.	.	.	.
COC(=O)c1ccc(NC(=O)c2ccc3nccnc3c2)cc1	-2.6	-5.4	-0.5	-0.3	-1.1	2.9	.	.	.	.
C/C(=N\Nc1ncc(Cl)cc1Cl)c1ccc(OC(F)F)cc1	6.6*	62.8*	0.1	0.9	-0.9	20.1*	-0.1	-0.8	0.4	0.1
Cc1cccn2c(=O)nc(SCC(=O)N3CCC(C)CC3)nc12	-0.8	-1.0	0.9	-0.6	-1.4	-0.5	.	.	.	.
COc1ccc(C(=O)N/N=C(\C)CC(=O)NC2CCCCC2)c(OC)c1	-0.3	11.9	0.9	2.4	-0.7	1.2	.	.	.	.
Cc1nc(SCC(=O)Nc2ccc(C)c(F)c2)c2oc3ccccc3c2n1	0.1	2.8	0.5	0.4	-0.9	-1.0	.	.	.	.
Cc1c(C(=O)Nc2ccccc2F)cnn1-c1ccccc1	1.0	-1.3	1.0	2.7	-0.2	13.6*	.	.	12.8*	0.6
Cc1ccc(OCc2nc(-c3ccccn3)no2)c(Br)c1	5.5	-10.0	-2.0	3.4	0.0	2.4	.	.	.	.
O=C(CC1C(=O)NCCN1Cc1ccccc1C(F)(F)F)NC1CCCCCC1 (stereo not drawn)	0.0	-0.6	-0.7	-0.1	-1.6	0.7	.	.	.	.
Cc1ccc(NC(=O)CN2C(=O)NC3(CCCCC3C)C2=O)cc1S(=O)(=O)N1CCCCC1 (stereo not drawn)	-2.3	6.1	-0.3	-0.7	-0.9	-4.7	.	.	.	.
O=C(Nc1ccc2ccccc2c1)c1ccccc1O	7.8*	47.8*	-2.2	0.1	1.0*	9.2	2.0	20.0*	.	.
O=C1/C(=C\c2cccs2)Sc2ccc3ccccc3c21	21.8*	62.0*	5.2*	4.0*	6.4*	15.5*	1.9	18.8*	30.6*	1.4
CC(C)(C)c1ccc(/C=C/C(=O)Nc2nncs2)cc1	7.4*	14.9	3.4	2.8	-0.3	20.6*	1.3	6.8*	12.0*	0.8
O=[N+]([O-])c1ccc(NN=Cc2cccc(O)c2)nc1	10.1*	.	5.6*	1.2	0.7	18.4*	1.1	4.0	20.7*	0.8
c1ccc(COc2cccc(CN3CCc4ccccc4C3)c2)cc1	-0.9	-0.4	-1.0	-0.5	-0.8	-1.3	.	.	.	.
Cc1ccc(Nc2nc(CSc3nnc(-c4ccncc4)n3C)cs2)cc1	7.3*	16.5	-1.8	3.6	0.4	15.9*	0.6	4.3	14.5*	0.5
COc1ccc2oc(=O)c(C(=O)NC(C)c3ccccc3)cc2c1 (stereo not drawn)	-3.4	2.5	-0.8	-0.5	-1.3	-1.2	.	.	.	.
Nc1nn(-c2ccccc2)c(N)c1N=Nc1ccccc1	9.0*	21.1	-1.0	1.3	0.6	21.5*	1.3	4.0	29.2*	0.9
c1ccc2oc(SCc3cn4ccsc4n3)nc2c1	3.4	6.3	2.2	2.4	0.7	9.0	.	.	.	.
Cc1ccc2[nH]c(=O)c(CN(Cc3ccccc3)Cc3nnnn3C3CCCC3)cc2c1	13.7*	3.2	0.4	3.5	2.5*	9.8	-0.3	0.7	.	.
CCCCN(C)C(=O)c1cc2cc3ccc(OC)cc3nc2s1	7.0*	-5.9	-1.3	3.5	0.3	17.5*	1.4	7.1*	15.8*	1.0
O=C(NC(=S)Nc1ccccc1)c1ccc(Br)o1	7.9*	11.2	2.3	1.6	-0.6	17.1*	0.7	7.6*	13.3*	0.4
CC(C)(C)OC(=O)N1O[C@H]2C=C[C@@H]1C2	-2.3	.	.	-0.8	-0.7	2.8	.	.	.	.
Cc1cc(NC(=O)c2ccc(C(C)(C)C)cc2)no1	7.2*	.	2.2	2.9	0.1	14.5*	1.8	5.6*	21.3*	1.2
Cc1ccc(-n2c(SCC(=O)Nc3ccc(OCc4ccccc4)cc3)nnc2-c2ccccc2)cc1	0.0	.	.	-0.7	-1.5	1.8	.	.	.	.
SMILES	hcDAF-12 act	AHR act	DAX1 inh-1	DAX1 inh-2	ssDAF-12 act	hgDAF-12 ag	LXRb hcDAF ctr	hcDAF12 conf	hgDAF12 ag	LXR ag 2
CS(=O)(=O)N(CCCC(=O)N1CCCCCC1)c1cccc(Cl)c1	-2.6	1.8	-2.0	0.2	-1.0	-0.9	.	.	.	.
CC(C)(C)c1cc(NC(=O)c2ccc(OC3CCCC3)cc2)no1	2.1	4.0	1.0	0.8	-1.3	2.5	.	.	.	.
CS(=O)(=O)c1ccc2nc(NC(=O)CCS(=O)(=O)c3ccccc3)sc2c1	-1.9	2.8	0.4	0.0	-1.8	-1.5	.	.	.	.
S=C(Nc1ccc(Cl)cc1)c1nc2ccccc2[nH]1	7.3*	37.0	1.6	3.5	-0.2	18.4*	1.3	6.5*	16.3*	0.8
O=C(Nc1nc(-c2ccccc2)cs1)C1COc2ccccc2O1 (stereo not drawn)	-1.4	-1.5	0.2	0.1	-1.4	2.8	.	.	.	.
CC(C)COc1ccc(-c2cc(C(=O)NN)[nH]n2)cc1	12.9*	5.4	0.0	4.0*	2.2*	20.2*	0.1	3.1	5.5	0.2
Cc1csc(NC(=O)c2cc3c(s2)CCC3)n1	7.4*	4.6	-1.4	2.7	0.8	17.2*	1.6	9.0*	17.6*	1.0
Nc1ccccc1C(=O)N/N=C1\C2CN3CCN(C2)CC1(c1ccccc1)C3	12.2*	34.1	5.0*	3.2	0.3	13.8*	-0.2	0.1	1.6	0.1
COc1ccc(C(=O)N2CCN(C3CCCCC3)CC2)cc1OC	-0.4	-0.1	-1.1	0.3	-1.3	-1.2	.	.	.	.
O=C(Nc1ccc(Cl)cn1)C1COc2ccccc2O1 (stereo not drawn)	6.0*	1.8	3.1	3.6	0.8	14.2*	.	.	10.8*	0.2
O=S(=O)(c1ccc(Cl)cc1)N1CCN(CCc2ccccc2)CC1	-1.0	-0.6	0.7	-0.1	-0.7	0.0	.	.	.	.
O=C1/C(=C/c2ccc([N+](=O)[O-])cc2)C=C(c2ccccc2)N1c1ccccc1	1.8	3.0	-0.6	-0.8	0.0	0.1	.	.	.	.
Cc1nn(-c2nc3ccccc3s2)c(N)c1-c1ccccc1	15.4*	41.6	3.5	4.5*	0.2	18.8*	0.8	4.6	18.4*	0.9
Nc1c(-c2ccccc2)cnn1-c1cccc(Cl)c1	7.1*	9.2	3.6	2.5	-0.2	15.0*	0.9	4.2	16.6*	0.7
Fc1ccc(-c2csc(Nc3ccccn3)n2)c(F)c1	15.2*	78.2*	3.1	2.4	3.4*	13.6*	1.5	15.9*	20.0*	1.1
